Unmarked numbers belong to inactive results.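 How the source made its calls: active = growth AUC significantly below the DMSO wells by Dunnett test; inactive = the rest.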
The targets below were run with COc1c(Cl)ccc(Cl)c1C(=O)O (assay: relative growth (AUC of 72 h growth curve relative to DMSO control, dAUC) (ratio); higher = more growth (less inhibition), active = hit call of the paper). Details: 20 µM.
Description: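 Environmental bacterial isolates (Iceland stream sediment and Silwood Park soil) and whole stream-sediment communities were grown in LB from a 1:100 dilution with each pesticide at 20 µM (1% DMSO). A600 was read hourly for 72 h and the area under a spline-fitted growth curve (AUC) was computed. dAUC is the mean AUC of 3 biological replicates divided by the mean AUC of the DMSO controls. Significance was tested by Dunnett's test against the DMSO control.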
With Serratia 1 (Serratia sp. 2015-2462-01) the relative growth was 1.02. Bacillus 1 (Bacillus foraminis) showed a relative growth of 1.07. In the case of Hymenobacter 1 (Hymenobacter glaciei), the relative growth was 1. Work on Neobacillus 1 (Neobacillus soli) yielded a relative growth of 1.06. Target “Flavobacterium 1 (Flavobacterium glaciei)” has a relative growth of 1. Arthrobacter 2 (Arthrobacter humicola) was tested, and the relative growth was 1.1. With Community 10 the relative growth was 1.03. Work on Community 6 yielded a relative growth of 1.03. With Community 4 the relative growth was 1.09. For Pseudomonas 1 (Pseudomonas baetica), the relative growth was 0.637. Arthrobacter 1 (Arthrobacter humicola) was tested, and the relative growth was 0.981. Work on Community 8 yielded a relative growth of 0.99. Community 7 was tested, and the relative growth was 0.945. In the case of “Microbacterium 1 (Microbacterium arborescens)”, the relative growth was 1.02. Target Pseudomonas 4 (Pseudomonas peli) has a relative growth of 1.01. For Rhizobium 1 (Rhizobium herbae), the relative growth was 0.947. For Community 9, the relative growth was 1.09. Aeromonas 2 (Aeromonas sobria) showed a relative growth of 1.01. In the case of Pseudomonas 3 (Pseudomonas mandelii), the relative growth was 0.984. In the case of “Carnobacterium 1 (Carnobacterium gallinarum)”, the relative growth was 1.19. With “Flavobacterium 2 (Flavobacterium succinicans)” the relative growth was 1.01. “Paenibacillus 1 (Paenibacillus castaneae)” was tested, and the relative growth was 1.01. Target “Pseudomonas 2 (Pseudomonas vancouverensis)” has a relative growth of 0.985. Aeromonas 1 (Aeromonas sp. AE235) gave a relative growth of 1.02. Sphingomonas 2 (Sphingomonas sp.) gave a relative growth of 1.01. Work on Pseudomonas 6 (Pseudomonas sp.) yielded a relative growth of 1.1. Arthrobacter 3 (Arthrobacter sp.) was tested, and the relative growth was 1.07. For “Prolinoborus 1 (Prolinoborus fasciculus)”, the relative growth was 0.986. Argrobacterium 1 (Agrobacterium sp.) gave a relative growth of 1.01. Pseudomonas 5 (Pseudomonas baetica) gave a relative growth of 1.02. Oryzobacter 1 (Oryzobacter terrae) was tested, and the relative growth was 0.925. For Aeromonas 3 (Aeromonas popoffii), the relative growth was 1.02.
